# PubChem BioAssay AID1159580 (chemical genetic matrix, 2015)
# “And” between values parts separate entries of the source, which are not always exact repeats. Identical values can stand only once. Out of some 5,500 compounds screened, about 2,000 (36%) were called active. About 18% were inconclusive and are not listed. This is one part of the list. Values without a mark were called inactive. Cut-off read from the data, not from the text of the source: active = normalized growth mostly below about 0.91 (no sharp cut-off); inconclusive = no clear call, values can overlap the other calls; inactive = mostly above about 0.92.
# Test: chemical genetic growth profiling, strain panel (AID 1159580);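 note: tested at 20 µM; growth read once vehicle control cultures reached saturation at 30 °C; 1 = growth at the plate median or of vehicle wells; lower values mean less growth of the strain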
# Conditions: S. cerevisiae deletion strains, growth OD
compound,measurement,setting,value
CC12CCC3C(=CCc4cc(O)ccc43)C1CCC2=O (stereo not given),normalized growth,"locus YAL021C, strain ccr4, active compounds read low",0.932
same,normalized growth,"locus YAL026C, strain drs2, active compounds read low",0.992
same,normalized growth,"locus YAL030W, strain snc1, active compounds read low",0.998
same,normalized growth,"locus YBL061C, strain skt5, active compounds read low",0.971
same,normalized growth,"locus YBR009C, strain hhf1, active compounds read low",0.972
same,normalized growth,"locus YBR021W, strain FUR4, active compounds read low",0.913
same,normalized growth,"locus YBR023C, strain chs3, active compounds read low",0.974
same,normalized growth,"locus YBR171W, strain sec66, active compounds read low",0.986
same,normalized growth,"locus YBR229C, strain ROT2, active compounds read low",0.989
same,normalized growth,"locus YBR231C, strain swc5, active compounds read low",0.978
same,normalized growth,"locus YBR279W, strain paf1, active compounds read low",0.964
same,normalized growth,"locus YCL011C, strain gbp2, active compounds read low",0.98
same,normalized growth,"locus YCL016C, strain dcc1, active compounds read low",0.99
same,normalized growth,"locus YCL029C, strain bik1, active compounds read low",0.995
same,normalized growth,"locus YCL061C, strain MRC1, active compounds read low",0.965
same,normalized growth,"locus YCL069W, strain vba3, active compounds read low",0.964
same,normalized growth,"locus YCR088W, strain abp1, active compounds read low",0.981
same,normalized growth,"locus YDL005C, strain med2, active compounds read low",0.959
same,normalized growth,"locus YDL035C, strain GPR1, active compounds read low",0.898
same,normalized growth,"locus YDL040C, strain nat1, active compounds read low",0.995
same,normalized growth,"locus YDL074C, strain BRE1, active compounds read low",0.882
same,normalized growth,"locus YDL101C, strain DUN1, active compounds read low",0.975
same,normalized growth,"locus YDL185W, strain tfp1, active compounds read low",1.01
same,normalized growth,"locus YDL192W, strain arf1, active compounds read low",0.956
same,normalized growth,"locus YDR001C, strain nth1, active compounds read low",0.976
same,normalized growth,"locus YDR069C, strain doa4, active compounds read low",0.966
same,normalized growth,"locus YDR101C, strain arx1, active compounds read low",1.01
same,normalized growth,"locus YDR137W, strain rgp1, active compounds read low",0.614 (active)
same,normalized growth,"locus YDR150W, strain NUM1, active compounds read low",0.991
same,normalized growth,"locus YDR159W, strain sac3, active compounds read low",0.978
same,normalized growth,"locus YDR162C, strain NBP2, active compounds read low",0.515 (active)
same,normalized growth,"locus YDR195W, strain ref2",1.12
same,normalized growth,"locus YDR297W, strain sur2, active compounds read low",0.983
same,normalized growth,"locus YDR318W, strain mcm21, active compounds read low",0.962
same,normalized growth,"locus YDR334W, strain swr1, active compounds read low",0.936
same,normalized growth,"locus YDR335W, strain msn5, active compounds read low",0.925
same,normalized growth,"locus YDR388W, active compounds read low",0.983
same,normalized growth,"locus YDR392W, strain spt3, active compounds read low",0.937
same,normalized growth,"locus YDR502C, strain sam2, active compounds read low",0.961
same,normalized growth,"locus YEL003W, strain gim4, active compounds read low",0.945
same,normalized growth,"locus YEL037C, strain rad23, active compounds read low",0.99
same,normalized growth,"locus YEL061C, strain CIN8 (second series), active compounds read low",0.957
same,normalized growth,"locus YEL061C, strain CIN8, active compounds read low",0.967
same,normalized growth,"locus YER015W, strain faa2, active compounds read low",0.938
same,normalized growth,"locus YER016W, strain bim1, active compounds read low",0.976
same,normalized growth,"locus YER110C, active compounds read low",0.993
same,normalized growth,"locus YER111C, strain swi4, active compounds read low",0.989
same,normalized growth,"locus YER155C, strain BEM2 (second series), active compounds read low",0.987
same,normalized growth,"locus YER155C, strain BEM2, active compounds read low",0.994
same,normalized growth,"locus YER167W, strain BCK2, active compounds read low",0.988
same,normalized growth,"locus YFR010W, strain ubp6, active compounds read low",0.964
same,normalized growth,"locus YGL078C, strain dbp3, active compounds read low",1
same,normalized growth,"locus YGL086W, strain mad1, active compounds read low",0.949
same,normalized growth,"locus YGL167C, strain pmr1, active compounds read low",0.96
same,normalized growth,"locus YGL173C, strain kem1, active compounds read low",0.959
same,normalized growth,"locus YGL227W, strain vid30, active compounds read low",0.989
same,normalized growth,"locus YGL240W, strain doc1, active compounds read low",0.946
same,normalized growth,"locus YGL248W, strain PDE1, active compounds read low",0.936
same,normalized growth,"locus YGL253W, strain hxk2, active compounds read low",0.961
same,normalized growth,"locus YGR078C, strain PAC10, active compounds read low",0.903
same,normalized growth,"locus YGR135W, strain pre9, active compounds read low",0.952
same,normalized growth,"locus YGR229C, strain SMI1, active compounds read low",0.964
same,normalized growth,"locus YGR252W, strain gcn5, active compounds read low",0.882
same,normalized growth,"locus YHR013C, strain ard1, active compounds read low",0.994
same,normalized growth,"locus YHR027C, strain rpn1, active compounds read low",0.976
same,normalized growth,"locus YHR030C, strain SLT2, active compounds read low",0.981 and 1.03
same,normalized growth,"locus YHR079C, strain IRE1 (second series), active compounds read low",1.01
same,normalized growth,"locus YHR079C, strain IRE1, active compounds read low",1.03
same,normalized growth,"locus YHR094C, strain hxt1, active compounds read low",1.01
same,normalized growth,"locus YHR129C, strain ARP1, active compounds read low",0.968
same,normalized growth,"locus YHR142W, strain chs7, active compounds read low",0.929
same,normalized growth,"locus YHR200W, strain rpn10, active compounds read low",1
same,normalized growth,"locus YIL066C, strain RNR3, active compounds read low",0.881
same,normalized growth,"locus YIL073C, strain SPO22, active compounds read low",0.897
same,normalized growth,"locus YIL125W, strain kgd1, active compounds read low",0.994
same,normalized growth,"locus YIR030C, strain dcg1, active compounds read low",0.993
same,normalized growth,"locus YJL092W, strain hpr5, active compounds read low",0.993
same,normalized growth,"locus YJL095W, strain BCK1 (second series), active compounds read low",0.982
same,normalized growth,"locus YJL095W, strain BCK1, active compounds read low",0.819 and 1.04
same,normalized growth,"locus YJL115W, strain asf1, active compounds read low",0.97
same,normalized growth,"locus YJL129C, strain trk1, active compounds read low",0.965
same,normalized growth,"locus YJL134W, strain LCB3, active compounds read low",0.988
same,normalized growth,"locus YJL154C, strain vps35, active compounds read low",0.983
same,normalized growth,"locus YJL164C, strain tpk1, active compounds read low",0.964
same,normalized growth,"locus YJL166W, strain qcr8, active compounds read low",0.952
same,normalized growth,"locus YJL168C, strain set2, active compounds read low",0.994
same,normalized growth,"locus YJL187C, strain SWE1 (second series), active compounds read low",0.928
same,normalized growth,"locus YJR043C, strain POL32, active compounds read low",0.933
same,normalized growth,"locus YJR066W, strain TOR1, active compounds read low",0.99
same,normalized growth,"locus YKL009W, strain mrt4, active compounds read low",0.948
same,normalized growth,"locus YKL068W, active compounds read low",0.995
same,normalized growth,"locus YKL085W, strain MDH1 (second series), active compounds read low",0.98
same,normalized growth,"locus YKL085W, strain MDH1, active compounds read low",0.98
same,normalized growth,"locus YKL160W, strain elf1, active compounds read low",0.942
same,normalized growth,"locus YKL190W, strain CNB1, active compounds read low",0.977
same,normalized growth,"locus YKR001C, strain vps1, active compounds read low",0.908
same,normalized growth,"locus YKR091W, strain srl3, active compounds read low",0.98
same,normalized growth,"locus YLL001W, strain dnm1, active compounds read low",0.94
same,normalized growth,"locus YLL026W, active compounds read low",0.988
same,normalized growth,"locus YLL041C, strain sdh2, active compounds read low",0.974
same,normalized growth,"locus YLR027C, strain aat2, active compounds read low",0.968
same,normalized growth,"locus YLR039C, strain RIC1, active compounds read low",0.397 (active)
same,normalized growth,"locus YLR058C, strain SHM2, active compounds read low",0.958
same,normalized growth,"locus YLR102C, strain apc9, active compounds read low",1.02
same,normalized growth,"locus YLR113W, strain HOG1, active compounds read low",1.07
same,normalized growth,"locus YLR221C, strain rsa3, active compounds read low",0.956
same,normalized growth,"locus YLR258W, strain gsy2, active compounds read low",0.968
same,normalized growth,"locus YLR262C, strain YPT6 (second series), active compounds read low",0.598 (active)
same,normalized growth,"locus YLR262C, strain YPT6, active compounds read low",0.377 (active)
same,normalized growth,"locus YLR268W, strain sec22, active compounds read low",0.973
same,normalized growth,"locus YLR320W, strain mms22, active compounds read low",0.94
same,normalized growth,"locus YLR330W, strain CHS5, active compounds read low",0.979
same,normalized growth,"locus YLR342W, strain FKS1 (second series), active compounds read low",0.76 (active)
same,normalized growth,"locus YLR342W, strain FKS1, active compounds read low",0.914
same,normalized growth,"locus YLR357W, strain rsc2, active compounds read low",1.02
same,normalized growth,"locus YLR370C, strain arc18, active compounds read low",0.98
same,normalized growth,"locus YLR371W, strain rom2, active compounds read low",0.986
same,normalized growth,"locus YLR384C, strain iki3, active compounds read low",0.96
same,normalized growth,"locus YLR418C, strain cdc73, active compounds read low",0.905
same,normalized growth,"locus YML016C, strain PPZ1, active compounds read low",0.973
same,normalized growth,"locus YML032C, strain rad52, active compounds read low",0.958
same,normalized growth,"locus YML120C, strain ndi1, active compounds read low",0.971
same,normalized growth,"locus YML124C, strain tub3, active compounds read low",0.995
same,normalized growth,"locus YMR058W, strain fet3, active compounds read low",0.959
same,normalized growth,"locus YMR078C, strain ctf18, active compounds read low",0.994
same,normalized growth,"locus YMR125W, strain sto1, active compounds read low",0.988
same,normalized growth,"locus YMR129W, active compounds read low",0.987
same,normalized growth,"locus YMR205C, strain PFK2, active compounds read low",0.945
same,normalized growth,"locus YMR223W, strain ubp8, active compounds read low",0.973
same,normalized growth,"locus YMR231W, strain pep5, active compounds read low",0.969
same,normalized growth,"locus YMR307W, strain GAS1, active compounds read low",0.763
same,normalized growth,"locus YNL067W, strain RPL9B, active compounds read low",0.935
same,normalized growth,"locus YNL071W, strain lat1, active compounds read low",0.978
same,normalized growth,"locus YNL128W, strain TEP1, active compounds read low",0.967
same,normalized growth,"locus YNL183C, strain NPR1, active compounds read low",0.986
same,normalized growth,"locus YNL209W, strain ssb2, active compounds read low",0.973
same,normalized growth,"locus YNL233W, strain BNI4, active compounds read low",0.936
same,normalized growth,"locus YNL248C, strain rpa49, active compounds read low",0.908
same,normalized growth,"locus YNL250W, strain rad50, active compounds read low",0.992
same,normalized growth,"locus YNL271C, strain bni1, active compounds read low",0.974
same,normalized growth,"locus YNL298W, strain CLA4, active compounds read low",0.963
same,normalized growth,"locus YNL307C, strain MCK1, active compounds read low",0.826 (active)
same,normalized growth,"locus YNL322C, strain KRE1 (second series), active compounds read low",0.984
same,normalized growth,"locus YNL322C, strain KRE1, active compounds read low",0.988
same,normalized growth,"locus YNR049C, strain mso1, active compounds read low",0.987
same,normalized growth,"locus YNR052C, strain pop2, active compounds read low",0.901 (active)
same,normalized growth,"locus YOL006C, strain TOP1, active compounds read low",0.618
same,normalized growth,"locus YOL012C, strain htz1",1.37
same,normalized growth,"locus YOL147C, strain pex11, active compounds read low",1
same,normalized growth,"locus YOR001W, strain rrp6, active compounds read low",0.955
same,normalized growth,"locus YOR061W, strain CKA2, active compounds read low",0.971
same,normalized growth,"locus YOR069W, strain VPS5, active compounds read low",0.978
same,normalized growth,"locus YOR070C, strain gyp1, active compounds read low",0.979
same,normalized growth,"locus YOR080W, strain dia2, active compounds read low",0.963
same,normalized growth,"locus YOR083W, strain WHI5, active compounds read low",0.934
same,normalized growth,"locus YOR106W, strain vam3, active compounds read low",0.902
same,normalized growth,"locus YOR136W, strain idh2, active compounds read low",1.01
same,normalized growth,"locus YOR144C, strain elg1, active compounds read low",0.993
same,normalized growth,"locus YOR184W, strain ser1, active compounds read low",0.81 (active)
same,normalized growth,"locus YOR231W, strain MKK1, active compounds read low",1.04
same,normalized growth,"locus YOR265W, strain rbl2, active compounds read low",0.977
same,normalized growth,"locus YOR270C, strain vph1, active compounds read low",0.852
same,normalized growth,"locus YOR290C, strain snf2, active compounds read low",0.961
same,normalized growth,"locus YOR316C, strain cot1, active compounds read low",0.987
same,normalized growth,"locus YPL051W, strain arl3, active compounds read low",0.916
same,normalized growth,"locus YPL055C, strain LGE1, active compounds read low",0.89
same,normalized growth,"locus YPL078C, strain atp4, active compounds read low",0.908
same,normalized growth,"locus YPL106C, strain sse1, active compounds read low",0.992
same,normalized growth,"locus YPL240C, strain hsp82, active compounds read low",0.986
same,normalized growth,"locus YPL256C, strain CLN2, active compounds read low",1.06
same,normalized growth,"locus YPR119W, strain clb2, active compounds read low",1
same,normalized growth,"locus YPR141C, strain kar3, active compounds read low",0.996
same,normalized growth,"locus YPR163C, strain tif3, active compounds read low",0.875 (active)
same,normalized growth,"locus YPR167C, strain met16, active compounds read low",0.975
same,normalized growth,"strain wtn01, active compounds read low",0.986
